{
  "source": "paper PMC7862700",
  "about": "“An all-to-all approach to the identification of sequence-specific readers for epigenetic DNA modifications on cytosine”",
  "assay_in_all_cases": "DAPPL (digital affinity profiling via proximity ligation, sequencing); 10 mM Tris-HCl pH 7.5, 50 mM NaCl, 1 mM DTT, 4% glycerol, room temperature, 30 min; GST-TFs on glutathione beads, 16-mer random dsDNA library, 0.1% formaldehyde crosslink after washing; high values mean tight binding",
  "details_in_all_cases": "protein: recombinant; tags: N-terminal GST; dsDNA, one strand shown",
  "key": {"[1]": {"target": "T1, FLI1 (Homo sapiens, UniProt Q01543 1-452)", "T1 sequence": "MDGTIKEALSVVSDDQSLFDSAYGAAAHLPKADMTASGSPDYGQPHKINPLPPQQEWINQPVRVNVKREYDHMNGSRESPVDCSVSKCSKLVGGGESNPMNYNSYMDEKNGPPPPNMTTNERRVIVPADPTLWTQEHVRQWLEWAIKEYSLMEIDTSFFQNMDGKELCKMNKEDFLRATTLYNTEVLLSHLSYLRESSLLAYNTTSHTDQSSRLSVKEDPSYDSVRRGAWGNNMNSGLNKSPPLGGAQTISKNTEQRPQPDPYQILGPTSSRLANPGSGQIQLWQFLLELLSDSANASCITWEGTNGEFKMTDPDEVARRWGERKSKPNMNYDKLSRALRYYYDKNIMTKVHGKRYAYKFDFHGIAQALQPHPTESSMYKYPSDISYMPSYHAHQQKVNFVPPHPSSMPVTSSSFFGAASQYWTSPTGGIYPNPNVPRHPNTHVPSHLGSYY", "summary_of_the_method": "(§1)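 Human transcription factors were made in yeast as GST fusions, captured on glutathione beads and barcoded with DNA. With a tag-only sample included, the pool was incubated with 200 nmole of a random double-stranded 16-mer DNA library in Tris/NaCl/DTT/glycerol buffer at room temperature for 30 min, then crosslinked with 0.1% formaldehyde after washing, ligated by proximity, amplified and sequenced. For binding signal, each hexamer's read frequency for a factor is divided by its frequency for the tag-only sample.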"}, "[2]": {"target": "T2, ELK1 (Homo sapiens, UniProt P19419 1-428)", "T2 sequence": "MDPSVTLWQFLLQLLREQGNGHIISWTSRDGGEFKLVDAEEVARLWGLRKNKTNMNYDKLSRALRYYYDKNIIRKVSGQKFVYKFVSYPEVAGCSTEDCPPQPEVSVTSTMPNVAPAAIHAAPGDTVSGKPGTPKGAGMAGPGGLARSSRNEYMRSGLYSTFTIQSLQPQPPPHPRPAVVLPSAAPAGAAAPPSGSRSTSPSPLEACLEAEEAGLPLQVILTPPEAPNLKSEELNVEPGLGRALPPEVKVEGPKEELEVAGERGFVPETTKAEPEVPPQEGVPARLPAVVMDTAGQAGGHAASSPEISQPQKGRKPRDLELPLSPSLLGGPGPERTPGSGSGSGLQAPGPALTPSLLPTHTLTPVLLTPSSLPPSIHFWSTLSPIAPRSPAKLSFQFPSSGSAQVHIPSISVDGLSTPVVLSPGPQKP", "summary_of_the_method": "as §1"}, "[3]": {"target": "T3, GABPA (Homo sapiens, UniProt Q06546 1-454)", "T3 sequence": "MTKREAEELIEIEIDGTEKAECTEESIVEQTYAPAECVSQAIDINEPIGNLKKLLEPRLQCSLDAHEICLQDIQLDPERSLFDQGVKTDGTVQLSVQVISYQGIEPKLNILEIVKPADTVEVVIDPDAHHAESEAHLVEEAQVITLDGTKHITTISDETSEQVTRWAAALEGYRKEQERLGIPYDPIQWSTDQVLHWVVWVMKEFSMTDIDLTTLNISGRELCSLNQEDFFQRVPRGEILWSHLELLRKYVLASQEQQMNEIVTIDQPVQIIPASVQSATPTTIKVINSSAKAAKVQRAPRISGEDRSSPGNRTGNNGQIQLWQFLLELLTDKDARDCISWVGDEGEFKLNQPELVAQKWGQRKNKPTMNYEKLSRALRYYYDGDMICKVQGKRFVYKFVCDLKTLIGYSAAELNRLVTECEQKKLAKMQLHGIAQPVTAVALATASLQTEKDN", "summary_of_the_method": "as §1"}, "[4]": {"target": "ELF1 (Homo sapiens, UniProt P32519 1-619)", "sequence (P32519 whole entry)": "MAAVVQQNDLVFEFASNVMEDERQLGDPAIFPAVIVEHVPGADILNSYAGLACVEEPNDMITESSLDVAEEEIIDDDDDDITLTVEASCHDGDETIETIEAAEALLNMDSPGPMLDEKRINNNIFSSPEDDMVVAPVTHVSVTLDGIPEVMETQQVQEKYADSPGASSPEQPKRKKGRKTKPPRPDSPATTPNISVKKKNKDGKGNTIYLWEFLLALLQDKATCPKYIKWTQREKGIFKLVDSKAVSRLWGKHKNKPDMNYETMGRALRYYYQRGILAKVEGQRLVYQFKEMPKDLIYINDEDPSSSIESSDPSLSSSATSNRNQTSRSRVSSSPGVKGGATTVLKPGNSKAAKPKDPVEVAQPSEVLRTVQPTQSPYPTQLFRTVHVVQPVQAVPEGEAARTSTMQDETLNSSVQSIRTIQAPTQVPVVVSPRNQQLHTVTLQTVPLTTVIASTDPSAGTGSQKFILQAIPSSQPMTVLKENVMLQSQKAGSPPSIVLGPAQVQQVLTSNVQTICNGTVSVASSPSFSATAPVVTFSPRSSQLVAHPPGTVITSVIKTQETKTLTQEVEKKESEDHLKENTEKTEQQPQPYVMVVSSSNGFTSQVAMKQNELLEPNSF", "summary_of_the_method": "as §1"}, "[5]": {"target": "T4, SPIC (Homo sapiens, UniProt Q8N5J4 1-248)", "T4 sequence": "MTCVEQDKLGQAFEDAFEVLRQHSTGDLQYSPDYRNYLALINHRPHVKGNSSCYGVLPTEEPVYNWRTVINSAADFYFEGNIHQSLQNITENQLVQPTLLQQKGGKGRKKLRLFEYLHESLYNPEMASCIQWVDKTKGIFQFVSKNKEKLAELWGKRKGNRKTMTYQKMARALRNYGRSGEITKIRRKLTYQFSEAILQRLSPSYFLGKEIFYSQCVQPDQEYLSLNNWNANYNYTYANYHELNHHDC", "summary_of_the_method": "as §1"}, "[6]": {"target": "ELF4 (Homo sapiens, UniProt Q99607 1-663)", "sequence (Q99607 whole entry)": "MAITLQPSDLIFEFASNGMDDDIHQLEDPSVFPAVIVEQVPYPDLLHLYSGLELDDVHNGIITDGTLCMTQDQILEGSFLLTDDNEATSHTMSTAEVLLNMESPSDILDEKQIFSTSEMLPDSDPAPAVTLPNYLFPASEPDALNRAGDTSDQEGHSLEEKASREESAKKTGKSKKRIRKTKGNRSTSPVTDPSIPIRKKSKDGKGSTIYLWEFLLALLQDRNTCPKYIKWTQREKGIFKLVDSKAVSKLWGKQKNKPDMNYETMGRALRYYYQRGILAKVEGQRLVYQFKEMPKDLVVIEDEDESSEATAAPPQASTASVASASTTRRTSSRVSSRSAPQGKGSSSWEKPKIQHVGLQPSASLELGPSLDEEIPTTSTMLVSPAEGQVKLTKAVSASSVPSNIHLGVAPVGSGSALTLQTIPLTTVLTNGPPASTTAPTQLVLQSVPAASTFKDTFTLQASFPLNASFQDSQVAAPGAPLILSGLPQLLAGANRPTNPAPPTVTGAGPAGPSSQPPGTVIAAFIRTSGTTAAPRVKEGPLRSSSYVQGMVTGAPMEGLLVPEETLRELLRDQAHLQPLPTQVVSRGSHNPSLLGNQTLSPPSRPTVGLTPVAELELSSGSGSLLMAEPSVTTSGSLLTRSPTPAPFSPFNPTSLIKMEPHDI", "summary_of_the_method": "as §1"}, "[7]": {"target": "T5, ELK4 (Homo sapiens, UniProt P28324-2 1-405)", "T5 sequence": "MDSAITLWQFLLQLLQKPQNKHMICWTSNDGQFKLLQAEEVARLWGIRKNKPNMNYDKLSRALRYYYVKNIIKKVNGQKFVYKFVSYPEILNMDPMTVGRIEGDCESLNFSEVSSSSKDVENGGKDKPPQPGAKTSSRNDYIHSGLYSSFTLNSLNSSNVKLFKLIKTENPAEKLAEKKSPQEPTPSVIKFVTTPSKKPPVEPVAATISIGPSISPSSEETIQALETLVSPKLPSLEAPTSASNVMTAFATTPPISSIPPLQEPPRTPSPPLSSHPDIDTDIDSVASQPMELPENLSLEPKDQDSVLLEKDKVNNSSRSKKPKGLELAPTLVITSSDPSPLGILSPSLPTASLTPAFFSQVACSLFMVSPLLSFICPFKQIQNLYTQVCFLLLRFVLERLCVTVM", "summary_of_the_method": "as §1"}, "[8]": {"target": "T6, ETV2 (Homo sapiens, UniProt O00321 1-342)", "T6 sequence": "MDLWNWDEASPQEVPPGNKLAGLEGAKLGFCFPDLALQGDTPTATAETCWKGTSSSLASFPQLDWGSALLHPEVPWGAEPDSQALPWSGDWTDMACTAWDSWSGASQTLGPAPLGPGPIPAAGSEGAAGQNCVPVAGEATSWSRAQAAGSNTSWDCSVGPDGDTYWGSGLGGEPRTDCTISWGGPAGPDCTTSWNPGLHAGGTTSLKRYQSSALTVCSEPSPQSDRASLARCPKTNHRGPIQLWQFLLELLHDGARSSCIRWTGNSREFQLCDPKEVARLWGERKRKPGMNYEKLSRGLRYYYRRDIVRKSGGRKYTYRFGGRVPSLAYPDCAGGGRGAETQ", "summary_of_the_method": "as §1"}, "[9]": {"target": "T7, ELF3 (Homo sapiens, UniProt P78545 1-371)", "T7 sequence": "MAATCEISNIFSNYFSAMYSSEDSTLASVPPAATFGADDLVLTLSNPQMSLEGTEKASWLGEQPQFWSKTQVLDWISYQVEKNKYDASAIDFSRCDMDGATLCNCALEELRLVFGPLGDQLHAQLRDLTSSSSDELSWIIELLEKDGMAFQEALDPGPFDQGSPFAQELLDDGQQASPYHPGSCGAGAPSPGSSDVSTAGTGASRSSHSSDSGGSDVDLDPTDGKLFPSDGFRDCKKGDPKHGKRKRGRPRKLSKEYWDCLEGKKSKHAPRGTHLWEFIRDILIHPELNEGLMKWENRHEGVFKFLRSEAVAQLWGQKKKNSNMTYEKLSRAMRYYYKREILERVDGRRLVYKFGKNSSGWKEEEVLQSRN", "summary_of_the_method": "as §1"}, "[10]": {"target": "ETV1 (Homo sapiens, UniProt P50549 1-477)", "sequence (P50549 whole entry)": "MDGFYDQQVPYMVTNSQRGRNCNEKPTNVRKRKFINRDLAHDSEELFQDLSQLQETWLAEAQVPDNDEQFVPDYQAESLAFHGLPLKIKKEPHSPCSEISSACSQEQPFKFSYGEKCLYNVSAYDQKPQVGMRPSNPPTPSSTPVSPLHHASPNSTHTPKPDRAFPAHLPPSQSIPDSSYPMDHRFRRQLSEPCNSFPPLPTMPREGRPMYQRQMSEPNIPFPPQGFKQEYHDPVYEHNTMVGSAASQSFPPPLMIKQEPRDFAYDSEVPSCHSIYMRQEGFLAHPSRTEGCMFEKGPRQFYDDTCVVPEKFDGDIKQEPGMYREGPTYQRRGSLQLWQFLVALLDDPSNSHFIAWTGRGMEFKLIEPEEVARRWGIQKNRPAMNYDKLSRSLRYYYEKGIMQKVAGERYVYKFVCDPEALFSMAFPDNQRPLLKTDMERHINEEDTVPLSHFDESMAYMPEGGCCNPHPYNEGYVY", "summary_of_the_method": "as §1"}, "[11]": {"target": "T8, ERF (Homo sapiens, UniProt P50548 1-548)", "T8 sequence": "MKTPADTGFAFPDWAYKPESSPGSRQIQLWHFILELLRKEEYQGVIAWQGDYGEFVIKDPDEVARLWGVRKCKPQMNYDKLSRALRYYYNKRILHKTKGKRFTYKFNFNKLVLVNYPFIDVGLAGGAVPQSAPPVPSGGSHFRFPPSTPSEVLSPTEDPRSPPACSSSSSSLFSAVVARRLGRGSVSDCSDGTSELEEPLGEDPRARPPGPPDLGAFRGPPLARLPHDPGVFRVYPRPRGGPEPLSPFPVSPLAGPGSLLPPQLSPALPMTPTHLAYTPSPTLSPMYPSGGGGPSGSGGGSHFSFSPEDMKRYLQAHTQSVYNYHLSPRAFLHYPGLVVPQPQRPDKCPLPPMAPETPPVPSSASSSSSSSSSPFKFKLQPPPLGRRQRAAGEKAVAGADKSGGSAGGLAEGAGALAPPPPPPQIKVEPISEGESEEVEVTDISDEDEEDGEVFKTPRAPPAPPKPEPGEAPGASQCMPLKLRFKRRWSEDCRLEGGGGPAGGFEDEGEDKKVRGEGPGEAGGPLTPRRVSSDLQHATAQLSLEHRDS", "summary_of_the_method": "as §1"}, "[12]": {"target": "T9, ETV7 (Homo sapiens, UniProt Q9Y603 1-341)", "T9 sequence": "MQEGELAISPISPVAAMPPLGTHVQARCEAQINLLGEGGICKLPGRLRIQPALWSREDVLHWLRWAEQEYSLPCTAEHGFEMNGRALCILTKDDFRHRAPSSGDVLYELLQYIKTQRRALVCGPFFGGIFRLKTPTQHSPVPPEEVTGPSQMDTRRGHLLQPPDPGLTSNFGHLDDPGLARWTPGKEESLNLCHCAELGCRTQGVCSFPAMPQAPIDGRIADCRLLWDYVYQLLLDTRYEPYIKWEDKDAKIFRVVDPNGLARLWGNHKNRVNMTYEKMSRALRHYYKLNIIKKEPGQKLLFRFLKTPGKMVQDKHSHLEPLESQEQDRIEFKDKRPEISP", "summary_of_the_method": "as §1"}, "[13]": {"target": "T10, ETV3 (Homo sapiens, UniProt P41162-2 1-143)", "T10 sequence": "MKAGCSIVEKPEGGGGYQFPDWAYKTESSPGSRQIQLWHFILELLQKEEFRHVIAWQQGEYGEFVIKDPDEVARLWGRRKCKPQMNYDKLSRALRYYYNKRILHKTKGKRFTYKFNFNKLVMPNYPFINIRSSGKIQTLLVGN", "summary_of_the_method": "as §1"}},
  "data": [
    {"sequence": "ACTTGA", "values": [
      {"measurement": "binding signal", "setting": "[1]", "value": "1.1 fold enrichment (6-mer frequency, TF over GST control)"},
      {"measurement": "binding signal", "setting": "[2]", "value": "1.1 fold enrichment (6-mer frequency, TF over GST control)"},
      {"measurement": "binding signal", "setting": "[3]", "value": "1 fold enrichment (6-mer frequency, TF over GST control)"},
      {"measurement": "binding signal", "setting": "[4]", "value": "1.02 fold enrichment (6-mer frequency, TF over GST control)"},
      {"measurement": "binding signal", "setting": "[5]", "value": "1 fold enrichment (6-mer frequency, TF over GST control)"},
      {"measurement": "binding signal", "setting": "[6]", "value": "1.07 fold enrichment (6-mer frequency, TF over GST control)"},
      {"measurement": "binding signal", "setting": "[7]", "value": "1.14 fold enrichment (6-mer frequency, TF over GST control)"},
      {"measurement": "binding signal", "setting": "[8]", "value": "1.13 fold enrichment (6-mer frequency, TF over GST control)"},
      {"measurement": "binding signal", "setting": "[9]", "value": "1.04 fold enrichment (6-mer frequency, TF over GST control)"},
      {"measurement": "binding signal", "setting": "[10]", "value": "1.07 fold enrichment (6-mer frequency, TF over GST control)"},
      {"measurement": "binding signal", "setting": "[11]", "value": "1.01 fold enrichment (6-mer frequency, TF over GST control)"},
      {"measurement": "binding signal", "setting": "[12]", "value": "1.08 fold enrichment (6-mer frequency, TF over GST control)"},
      {"measurement": "binding signal", "setting": "[13]", "value": "1.07 fold enrichment (6-mer frequency, TF over GST control)"}
    ]}
  ]
}
